Results published in PubChem BioAssay (EPA / NIEHS).
“And” between values parts separate entries of the source, which are not always exact repeats. Equal values may be shown once. Records with an inconclusive call do not appear. A structure can be active in one record and inactive in another. The source made the active and inactive calls. The calls were made as follows: active = hit-call score of the fitted dose curve at least 0.9, where 1 is the maximum; inconclusive = response in the unintended direction; inactive = score below 0.9.

Target: Cellular tumor antigen p53 (Homo sapiens) (UniProt P04637)
Test: TOX21_p53_BLA_p3_ratio: Tox21 HCT-116 p53 Agonism Beta-lactamase Assay, Ratio, Phase 3 (AID 2283596)
Description: TOX21_p53_BLA_p3 is a cell-based, single-readout assay that uses HCT116, a human intestinal cell line, […] in a 1536-well plate.TOX21_p53_BLA_p3_ratio is an assay readout measuring reporter gene via receptor activity and designed using inducible reporter (beta lactamase induction) detected with GAL4 b-lactamase reporter gene. The signal is derived from the ratio of cleaved (ch2) to uncleaved (ch1) reporter gene substrate used as the measure of target activity.Data from the assay component TOX21_p53_BLA_p3_ratio was analyzed into 1 assay endpoint. This assay endpoint, TOX21_p53_BLA_p3_ratio, was analyzed in the positive analysis fitting direction relative to DMSO as the negative control and baseline of activity. Using a type of inducible reporter, gain-of-signal activity can be used to understand changes in the reporter gene as they relate to the gene TP53. Furthermore, this assay endpoint can be referred to as a primary readout, because this assay has produced multiple assay endpoints where this ratio serves a reporter gene function to understand target activity. To generalize the intended target to other relatable targets, this assay endpoint is annotated to the DNA binding intended target family, where the subfamily is tumor suppressor.
Thawing Method: Place 14 mL of pre-warmed thaw medium into a 15 mL of conical tub. Remove the vial of cells to be thawed from liquid nitrogen and thaw rapidly by placing at 37C in a water bath with gentle agitation for 1-2 minutes. Decontaminate the vial by wiping with 70% ethanol before opening in a biological safety cabinet. Transfer the vial contents drop-wise into 14 mL of thaw medium in a sterile 15-mL conical tub. Centrifuge cells at 900 rpm for 4 minutes and resuspend in thaw medium. Transfer contents to the T75 tissue culture flask containing Thaw Medium and place flask in a humidified 37C/5% CO2 incubator. Switch to growth medium at first passage.Propagation Method: Aspirate medium, rinse once in DPBS, add 0.25% Trypsin/EDTA and swirl to coat the cell evenly. Add an equal volume of Growth Medium to inactivate Trypsin after 2-3 minutes incubation at 37C. Centrifuge cells at 900 rpm for 4 minutes and resuspend in growth medium. Cell should be passage or fed at least twice a week.Assay Protocol: Harvest cells from culture in growth medium and resuspend in assay medium. 2.2 Dispense 4000 cells/5 uL/well into 1536-well black/clear bottom plates using a Multidrop dispenser. After the cells were incubated at 37C for 5 hours, 23 nL of compounds dissolved in DMSO were transferred to the assay plate by a PinTool resulting in a 217-fold dilution. Incubate the plates for 16 hours at 37C, 5% CO2. Add 1 uL of 6X LiveBLAzer FRET B/G (CCF4-AM) Substrate Mixture to each well using a BioRAPTR dispenser and incubate the plates at room temperature for 2 hours. Measure fluorescence intensity at 460 and 530 nm emission and 405 nm excitation by an Envision detector. Data is expressed as the ratio of 460nm/530nm emissions. Add 4 uL of Cell-titer Glo to each well using BioRAPTR and incubate the plates at room temperature for 2 hours. Measure fluorescence intensity by a VewLux plate reader.

Sequence of Cellular tumor antigen p53 (Homo sapiens) (P04637 whole entry, looked up): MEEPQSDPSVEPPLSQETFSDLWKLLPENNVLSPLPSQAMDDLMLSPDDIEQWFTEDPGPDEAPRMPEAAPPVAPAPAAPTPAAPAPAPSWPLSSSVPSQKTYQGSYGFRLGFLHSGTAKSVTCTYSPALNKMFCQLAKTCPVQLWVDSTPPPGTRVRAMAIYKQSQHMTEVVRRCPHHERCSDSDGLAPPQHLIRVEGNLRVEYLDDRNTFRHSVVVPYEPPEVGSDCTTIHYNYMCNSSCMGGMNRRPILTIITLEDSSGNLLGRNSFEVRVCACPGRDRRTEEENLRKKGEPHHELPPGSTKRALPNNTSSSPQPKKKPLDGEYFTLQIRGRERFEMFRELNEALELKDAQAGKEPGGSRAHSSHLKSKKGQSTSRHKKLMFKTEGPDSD

| SMILES | AC50 | outcome |
| --- | --- | --- |
| CCCCCCc1ccc(O)cc1O | 63.9 µM (active) | inactive |
| CC(C)c1cccc(C(C)C)c1N1C(=O)c2ccc(O)cc2C1=O | – | inactive |
| COC(=O)c1ccccc1O | – | inactive |
| O=C1CCC(N2C(=O)c3ccccc3C2=O)C(=O)N1 (stereo not given) | – | inactive |
| Nc1nc2ncc(CNc3ccc(C(=O)N[C@@H](CCC(=O)O)C(=O)O)cc3)nc2c(=O)[nH]1 | – | inactive |
| Fc1ccccc1[C@@H](F)COC1CCC(Nc2ncnc3[nH]ncc23)CC1 (stereo not given in full) | – | inactive |
| CN(C)c1ccc(Cc2ccc(N(C)C)cc2)cc1 | – | inactive |
| CCNc1ccccc1 | – | inactive |
| COC(=O)c1c(Cl)c(Cl)c(C(=O)OC)c(Cl)c1Cl | – | inactive |
| C1N2CN3CN1CN(C2)C3 | – | inactive |
| CC[C@H]1OC(=O)[C@H](C)[C@@H](O[C@H]2C[C@@](C)(OC)[C@@H](O)[C@H](C)O2)[C@H](C)[C@@H](O[C@@H]2O[C@H](C)C[C@H](N(C)C)[C@H]2O)[C@](C)(O)C[C@@H](C)C(=O)[C@H](C)[C@@H](O)[C@]1(C)O | – | inactive |
| CC1(C)C(=O)N(Br)C(=O)N1Br | – | inactive |
| Oc1ccc2c(c1)-c1ccccc1C2 | – | inactive |
| Clc1nc(Cl)c(Cl)c(Cl)c1Cl | – | inactive |
| COc1ccc2sc(C(=O)Nc3nnn[nH]3)c(OC(C)C)c2c1 | – | inactive |
| CCCN(C1CCN(C(=O)C2CCNCC2)CC1)[C@@H]1CCc2ccc(OC)cc2C1 | – | inactive |
| CC(C)=CCC/C(C)=C\CO | – | inactive |
| COc1ccc(/C=C/S(=O)(=O)NC(=O)c2ccc(C)cc2Cl)cc1 | 29 µM (active) | – |
| CC(C)CCCCCCOC(=O)c1ccc(C(=O)OCCCCCCC(C)C)c(C(=O)OCCCCCCC(C)C)c1 | – | inactive |
| Cn1cnc([N+](=O)[O-])c1Sc1ncnc2nc[nH]c12 | 30 µM (active) and 33.1 µM (active) | – |

| SMILES | AC50 | outcome |
| --- | --- | --- |
| O=C(NS(=O)(=O)/C=C/c1ccccc1)c1ccc(F)cc1Cl | 24.9 µM (active) | – |
| Cn1c(=O)c2c(ncn2C)n(C)c1=O | – | inactive |
| O=C(O)c1cccc(N(Cc2cccnc2)c2ccc(OC(F)F)c(OC(F)F)c2)c1 | – | inactive |
| CCOCCOCCOCCO | – | inactive |
| CCCCCCCCCCCCc1ccccc1 | – | inactive |
| O=C(CCCCCCCCc1cccnc1)N1CCC(C=C(c2ccccc2)c2ccccc2)CC1 | 43.2 µM (active) | – |
| O=c1n(CC2CO2)c(=O)n(CC2CO2)c(=O)n1CC1CO1 (stereo not given) | 26.8 µM (active) and 19.6 µM (active) | – |
| CC(=O)OCCC(C)C | – | inactive |
| COCCOc1cc2cc(C(=O)NC3CCN(C(C)C)CC3)n(CC(=O)Nc3ccc(Cl)cn3)c2cn1 | – | inactive |
| COc1ccc(-n2nc(C(F)F)cc2-c2ccc(S(C)=O)cc2)cc1 (stereo not given) | – | inactive |
| CCOCCO | – | inactive |
| On1ccccc1=S | – | inactive |
| CC(O)CN(CCN(CC(C)O)CC(C)O)CC(C)O (stereo not given) | – | inactive |
| Cc1c(-c2cccnc2)c2ccccc2n1CCCCC(=O)O | – | inactive |
| CC1=CC(=O)CC(C)(C)C1 | – | inactive |
| O=C(OC[C@H]1O[C@@H](OC(=O)c2cc(O)c(O)c(OC(=O)c3cc(O)c(O)c(O)c3)c2)[C@H](OC(=O)c2cc(O)c(O)c(OC(=O)c3cc(O)c(O)c(O)c3)c2)[C@@H](OC(=O)c2cc(O)c(O)c(OC(=O)c3cc(O)c(O)c(O)c3)c2)[C@@H]1OC(=O)c1cc(O)c(O)c(OC(=O)c2cc(O)c(O)c(O)c2)c1)c1cc(O)c(O)c(OC(=O)c2cc(O)c(O)c(O)c2)c1 | 11.2 µM (active) and 5.34 µM (active) | – |
| CCOC(=O)COc1ccc2c(c1)CC(NCC(O)c1cccc(Cl)c1)CC2 (stereo not given) | – | inactive |
| COc1cccc(-c2ccc(/C=C\CN3CCCCCC3)cc2Cl)c1 | – | inactive |
| CC[C@H](C)C(=O)O[C@H]1C[C@@H](C)C=C2C=C[C@H](C)[C@H](CC[C@@H]3C[C@@H](O)CC(=O)O3)[C@H]21 | – | inactive |
